In the library only some 1.6% were active in any assay of this set; here they are far more common.
KCNQ2 inh: inhibitors of rat KCNQ2 potassium channel. CHO-K1 KCNQ2, FluxOR thallium flux, 20 min; active compounds read low. B-score at 10 µM. actives 1.1% (n = 310,000). AID 2156;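 active means fluorescence ratio B-score at most minus 3 library SDs, with starting brightness B-score within 2 library SDs, cut at about -5.5 in these data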
Target sequence (O88943 whole entry, looked up): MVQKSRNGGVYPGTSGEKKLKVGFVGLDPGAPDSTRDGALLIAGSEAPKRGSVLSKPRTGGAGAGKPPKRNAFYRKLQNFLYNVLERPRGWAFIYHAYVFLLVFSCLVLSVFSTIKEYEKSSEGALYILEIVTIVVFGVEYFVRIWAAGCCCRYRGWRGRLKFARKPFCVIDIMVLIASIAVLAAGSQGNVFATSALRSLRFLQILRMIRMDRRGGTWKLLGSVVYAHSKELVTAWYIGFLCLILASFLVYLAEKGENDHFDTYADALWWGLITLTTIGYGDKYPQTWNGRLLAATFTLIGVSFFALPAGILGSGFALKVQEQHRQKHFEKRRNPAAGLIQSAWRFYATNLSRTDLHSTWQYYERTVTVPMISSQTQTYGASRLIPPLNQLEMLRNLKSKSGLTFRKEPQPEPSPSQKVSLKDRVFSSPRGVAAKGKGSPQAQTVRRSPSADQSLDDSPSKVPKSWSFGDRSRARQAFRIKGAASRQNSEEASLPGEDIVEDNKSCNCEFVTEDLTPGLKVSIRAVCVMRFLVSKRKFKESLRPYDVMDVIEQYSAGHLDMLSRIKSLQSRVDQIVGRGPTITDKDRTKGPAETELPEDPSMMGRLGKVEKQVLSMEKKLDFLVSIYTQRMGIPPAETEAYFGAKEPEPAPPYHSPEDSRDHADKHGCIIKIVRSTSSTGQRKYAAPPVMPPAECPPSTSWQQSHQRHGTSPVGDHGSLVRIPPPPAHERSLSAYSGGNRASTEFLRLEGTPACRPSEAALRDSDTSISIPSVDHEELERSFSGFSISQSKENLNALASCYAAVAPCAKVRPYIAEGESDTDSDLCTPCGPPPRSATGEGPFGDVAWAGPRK
KCNQ2 enhance: KCNQ2 (rat) channel potentiation; B-score at 10 µM; CHO-K1 KCNQ2, FluxOR thallium flux fluorescence; active compounds read high; AID 2239; O88943; actives 0.54% (n = 310,000);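 active means fluorescence ratio B-score at least 3 SD of library B-scores, with initial fluorescence B-score within 3 of them, cut at about 5.3 in these data; same plate scores as AID 2156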;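 further: B-score of peak minus minimum over baseline fluorescence ratio after K+ and Tl+ stimulus; positive B-score means potentiation of KCNQ2 with more thallium influx and brighter signal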
Kir21 confirm: confirmation of mouse Kir2.1 potassium channel inhibitors | actives 41% (n = 2,300) | Kir2.1-expressing cells, FluxOR thallium flux fluorescence; active compounds read low | Tl flux remaining, % of negative control (active compounds read low), % at 10 µM | shares compounds with KCNQ2 enhance;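 active means Primary-screen hit whose thallium flux fell at least 3 control SD below untreated wells in both duplicates, with normal baseline fluorescence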;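 further: 0% = blank wells without stimulus and 100% = stimulated no-compound controls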
HEK293 Tl flux: counter-screen for Kir2.1 inhibitors: effect in parental HEK293 cells | AID 2105 | shares compounds with KCNQ2 enhance | FluxOR signal as % of negative control (100 = no effect), % at 10 µM | actives 19% (n = 2,300) | FluxOR thallium flux fluorescence; 0% = unstimulated blank wells;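 active means dye signal at least 3 control SD above or below untreated wells in both duplicates, raw fluorescence within 3, either direction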;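 further: percent is based on the flux ratio of peak minus minimum fluorescence over baseline F0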
CHO-K1 ctr: parental CHO-K1 activity in KCNQ2 potentiator counter-screen; activity increase over 3SD of controls, % at 10 µM; shares compounds with KCNQ2 enhance; AID 2282; actives 43% (n = 1,200); parental CHO-K1 cells, FluxOR thallium flux fluorescence; zero = vehicle mean+3SD, 100% = vehicle-minus-blank window;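 active means signal rise of at least 3 SD above the untreated control mean, in both duplicate wells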;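 further: counter screen of KCNQ2 potentiator hits so any rise reflects channel-independent effects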
KCNQ1 pot spec: selectivity of KCNQ2 potentiators: effect on human KCNQ1; CHO KCNQ1 stable, FluxOR thallium flux fluorescence; beyond 3SD, as % of vehicle-control signal; actives 28% (n = 1,200); activation over 3SD threshold, % at 10 µM; shares compounds with KCNQ2 enhance; AID 2283;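 active means fluorescence ratio rise of at least 3 SD of vehicle wells above their mean, in both replicate wells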;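 further: 0% = vehicle mean plus 3 SD and 100% = vehicle minus unstimulated blank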
KCNQ2 pot conf: confirmation of rat KCNQ2 potassium channel potentiators; CHO-KCNQ2 cells, FluxOR thallium flux fluorescence; actives 68% (n = 1,200); shares compounds with KCNQ2 enhance; potentiation, less the hit threshold, % at 10 µM;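 active means fluorescence ratio rising 3 SD or more over the vehicle control mean in both replicates, plus primary screen hit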;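 further: peak minus minimum thallium fluorescence divided by baseline after K/Tl stimulus; 0% = vehicle mean plus 3 SD and 100% = vehicle minus unstimulated blank difference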
Kir21 spec: mouse Kir2.1 off-target activity of KCNQ2 potentiators | shares compounds with KCNQ2 enhance | HEK293 Kir2.1, FluxOR thallium flux fluorescence | activity over 3SD threshold, % at 10 µM | actives 2% (n = 1,200);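 active means fluorescence ratio rise of at least 3 SD above the vehicle-control mean, seen in both replicates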;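 further: 0% = vehicle mean plus 3 SD and 100% = vehicle minus no-stimulus blank window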
KCNQ2 W236L pot: KCNQ2 potentiators acting on retigabine-insensitive rat KCNQ2 W236L mutant; shares compounds with KCNQ2 enhance; CHO KCNQ2-W236L, automated patch clamp current; current increase over 3SD of negative controls (%), active compounds read high, % at 25 µM; actives 10% (n = 940); AID 2558;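 active means current increase at least 3 SD of the untreated controls above them in both duplicate recordings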
The depositor's hits bear a star; i = inactive; nt = not tested or not shown; ! = a repeat was not active.

SMILES | KCNQ2 inh | KCNQ2 enhance | Kir21 confirm | HEK293 Tl flux | others
Cn1cc(/C=C(\NC(=O)c2ccccc2)C(=O)N2CCOCC2)c2ccccc21 | i | nt | nt | nt
CC(=O)Oc1cccc(Nc2ncnc3ccccc23)c1 | i | nt | nt | nt
C=CCN1C(=O)/C(=C\c2ccc(Oc3nc(N4CCOCC4)nc(N4CCOCC4)n3)c(OC)c2)SC1=S | i | nt | nt | nt
CCN(CC)C(=O)CC(c1ccccc1)c1ccco1 (stereo not given) | i | nt | nt | nt
Cc1nc(SCC(=O)N2CCCCC2)c2c(C)c(C)sc2n1 | i | 7.4* | i | i | CHO-K1 ctr=-10.0;KCNQ1 pot spec=99.5*;KCNQ2 pot conf=40.6*;Kir21 spec=-34.9;KCNQ2 W236L pot=i
CC1CC1C(=O)NCCc1ccc(Cl)cc1 (stereo not given) | i | 0.51 | nt | nt
O=C(COC(=O)c1ccccc1NCCO)NCCc1ccccc1 | i | 1.06 | nt | nt
Cc1ccc(S(=O)(=O)NCCSc2nnnn2-c2ccccc2)cc1 | i | 0.37 | 67.5%* | i
Cc1ccccc1CN(C)CC(=O)NC(C)CCc1ccccc1 (stereo not given) | -6.6* | -6.6 | 34.5%* | i
COc1ccc(F)cc1S(=O)(=O)N1CC(C)CC(C)C1 (stereo not given) | i | nt | 44.5%* | i
COc1ccccc1CNCc1cccc(Oc2ccccc2)c1 | i | 2.89 | i | i
CCCC(Oc1ccc(Br)cc1)c1nc2c3cc(OC)c(OC)cc3nc(=S)n2[nH]1 (stereo not given) | i | nt | nt | nt
Cc1cc([N+](=O)[O-])nn1Cc1ccc(C(=O)N/N=C/c2ccc(N(C)C)cc2)cc1 | i | 0.92 | nt | nt
CN1CC(=O)Nc2ccc([N+](=O)[O-])cc2C1=O | i | 0.75 | nt | nt
O=C1ON=C(c2ccc(Cl)cc2)/C1=C/c1ccc(O)cc1 | -7.36* | -7.36 | 58.0%* | i
Cc1cc2ccccc2nc1SCC(=O)NC1CCCCC1 | i | 11* | i | i | CHO-K1 ctr=-55.8;KCNQ1 pot spec=-18.4;KCNQ2 pot conf=11.3*;Kir21 spec=-35.5;KCNQ2 W236L pot=i
COc1ccc(CNC(=O)[C@@H](NC(=O)C2CCN(C(=O)[C@@H](N)CC(C)C)CC2)C(C)C)cc1 | i | nt | nt | nt
CC(C)C(NC(=O)c1ccccc1F)C(=O)NCc1ccccc1 (stereo not given) | i | nt | nt | nt
CCn1c(C)c(C)c2cc(C(=O)N3CCCC3)ccc21 | i | 0.37 | nt | nt
Cc1onc(-c2c(F)cccc2Cl)c1C(=O)OCC(=O)NC(N)=O | i | 0.29 | nt | nt
COc1ccc(CNC(=O)C(c2ccco2)N(Cc2cccs2)C(=O)Cc2cccs2)cc1 (stereo not given) | i | 0.01 | nt | nt
COc1ccc(OC)c(C(=O)NC(CC(N)=O)c2ccc(NCC3CC3)c([N+](=O)[O-])c2)c1 (stereo not given) | i | nt | nt | nt
CCOC(=O)C(=O)Nc1nc(-c2ccccc2)c(-c2ccccc2)o1 | i | nt | nt | nt
Cc1ccc2nc(CCCc3nc4ccc(C)cc4[nH]3)[nH]c2c1 | i | nt | 69.5%* | i
COc1cccc(CNc2ccc3[nH]c(=O)[nH]c3c2)c1OCc1ccccc1 | i | 7.93* | nt | nt | CHO-K1 ctr=32.2*;KCNQ1 pot spec=-20.7;KCNQ2 pot conf=-5.8;Kir21 spec=-78.5
SMILES | KCNQ2 inh | KCNQ2 enhance | Kir21 confirm | HEK293 Tl flux | others
O=C(Nc1cccnc1)c1cc(-c2ccccc2)on1 | i | 1.39 | nt | nt
O=C(O)C(F)=C(c1ccccc1)c1ccccc1 | i | 0.37 | nt | nt
Cc1ccc2c(=O)cc(C(=O)NC3CCS(=O)(=O)C3)oc2c1C (stereo not given) | i | nt | nt | nt
O=C(CCNC(=O)c1ccc(Br)cc1)NCCCSc1ccccc1 | i | nt | nt | nt
O=S(=O)(NCC1CCN(c2ccc(S(=O)(=O)N3CCOCC3)cc2)CC1)c1ccc(F)cc1 | i | nt | nt | nt
CCN(CC)CCCN(C(=O)c1ccc(OC)cc1)c1nc(-c2ccc(OC)cc2)cs1 | i | 1.34 | 77.5%* | i
Cc1ccc(NC(=O)NNC(=O)c2snnc2C)cc1 | i | nt | nt | nt
COC(=O)c1c(NS(C)(=O)=O)sc2c1CCCC2 | i | 0.04 | nt | nt
Cc1cc(C)c(NC(=O)C2CCCN2CCOC(=O)c2ccccc2)c(C)c1 (stereo not given) | i | nt | nt | nt
CC(=O)CCSc1ncnc2sc(-c3ccccc3)cc12 | i | nt | nt | nt
Cc1snnc1C(=O)NC(=S)Nc1ccccc1 | i | 5.95* | i | 239.0%* | CHO-K1 ctr=-22.4;KCNQ1 pot spec=-13.8;KCNQ2 pot conf=34.5*;Kir21 spec=-16.7;KCNQ2 W236L pot=i
COc1cc2c(cc1OC)C(c1ccc(-c3ccc(Cl)cc3Cl)o1)=NCC2 | i | nt | nt | nt
COc1ccc(C(=O)N2CCn3c2nc2ccccc23)cc1 | i | nt | nt | nt
O=C(COc1ccc2cc(Br)ccc2c1Br)N1CCOCC1 | i | 9.51* | i | i | CHO-K1 ctr=42.4*;KCNQ1 pot spec=-4.6;KCNQ2 pot conf=8.8*;Kir21 spec=-43.8;KCNQ2 W236L pot=i
CCC1(C)Cc2c(sc3nc(SC)[nH]c(=S)c23)CO1 (stereo not given) | i | 15.5* | i | 456.5%* | CHO-K1 ctr=-15.9;KCNQ1 pot spec=32.0*;KCNQ2 pot conf=81.9*;Kir21 spec=0.1*;KCNQ2 W236L pot=i
Cn1c(Cc2cccs2)nnc1SCC(=O)Nc1ccccc1F | i | nt | nt | nt
Cc1cc(Cl)c(S(=O)(=O)N2CCSCC2)cc1OCC(=O)NC1CCCCC1 | i | 32.3* | i | 126.0%* | CHO-K1 ctr=6.8*;KCNQ1 pot spec=-17.3;KCNQ2 pot conf=121.7*;Kir21 spec=-26.3;KCNQ2 W236L pot=i
COc1ccc(C(C)NC(=O)CC23CC4CC(CC(C4)C2)C3)cc1 (stereo not given) | i | 5.66* | i | i | CHO-K1 ctr=-10.6;KCNQ1 pot spec=-9.9;KCNQ2 pot conf=-3.4;Kir21 spec=-51.9;KCNQ2 W236L pot=i
CC(=O)c1cccc(NC(=O)c2ccoc2C)c1 | i | 2.09 | nt | nt
Oc1ccc(CN2CCCCC2)c2cccnc12 | i | 0.21 | nt | nt
CC(C)c1ccc(C(=O)NCCCN2CCOCC2)cc1 | i | nt | nt | nt
CC(C)c1ccc(/C=N/n2c(COc3ccccc3)n[nH]c2=S)cc1 | i | 7.67* | i | i | CHO-K1 ctr=-3.3;KCNQ1 pot spec=-45.0;KCNQ2 pot conf=9.0*;Kir21 spec=-15.2;KCNQ2 W236L pot=i
COc1cc(CNCc2ccccn2)ccc1OCc1c(Cl)cccc1Cl | i | 0.47 | 40.5%* | i
COCCn1cnc2c(c1=O)c1nc3ccccc3nc1n2/N=C/c1cccc(OC)c1 | i | nt | nt | nt
CCCCCCCCNC(C)C(O)c1ccc(SC(C)C)cc1 (stereo not given) | i | 6.84* | nt | nt | CHO-K1 ctr=-55.8;KCNQ1 pot spec=-20.1;KCNQ2 pot conf=-46.2;Kir21 spec=-61.6

Bioassay records from PubChem BioAssay.
